Assay [1] is described as follows: ATG_CRE_CIS: Attagene CIS-FACTORIAL HepG2 Assay for human cAMP Responsive Element (CRE) binding protein 3 (AID 2282926). The settings on record: HepG2 CRE cis-reporter, Attagene multiplexed mRNA; actives raise or lower the signal. The method in brief:
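Induced reporter mRNA from a CRE cis element, measured in HepG2 among many multiplexed units at 24 h. Detection used RT-PCR plus capillary electrophoresis of fluorescent fragments; DMSO served as negative control.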

For assay [2], the target named is CCAAT/enhancer-binding protein beta (Homo sapiens) (UniProt P17676). Put plainly: ATG_C_EBP_CIS: Attagene CIS-FACTORIAL HepG2 Assay for human CCAAT/Enhancer Binding Protein (C/EBP) beta (AID 2282927). The settings on record: HepG2 Attagene cis-factorial transcription factor reporter; actives raise or lower the signal. The method in brief: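 Endogenous C/EBPb-driven reporter transcripts measured in transfected human HepG2 cells at 24 h via RT-PCR and capillary electrophoresis of labelled fragments. Activity fitted in both directions relative to DMSO baseline.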

Assay [3] can be described thus: ATG_CMV_CIS: Attagene CIS-FACTORIAL HepG2 Assay for human CMV (Internal Marker) (AID 2282928).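 Also: endpoint acts as a background internal control marker rather than a target.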 The note with it: HepG2 CMV promoter reporter, transcription factor profiling; actives raise or lower the signal. The method in brief: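 Fluorescence intensity of RT-PCR-derived reporter fragments, resolved by capillary electrophoresis, gives the signal. HepG2 liver cells bearing transfected cis-element reporters were treated 24 h; activity in either direction was fit relative to DMSO-treated controls.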

Assay [4] is described as follows: ATG_DR4_LXR_CIS: Attagene CIS-FACTORIAL HepG2 Assay for human Liver X Receptor (LXR), DR4 submotif (AID 2282929). The note with it: HepG2 Attagene DR4 cis-reporter, mRNA transcription; actives raise or lower the signal. Summed up:
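Readout: reporter transcript fluorescence after RT-PCR and capillary electrophoresis, fitted bidirectionally against DMSO controls. Human HepG2 liver cells carried transiently transfected multiplexed reporter constructs; endogenous transcription factor activity measured 24 h post-dosing.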

The target in assay [5] is Aryl hydrocarbon receptor (Homo sapiens) (UniProt P35869). The assay is described as follows: ATG_Ahr_CIS: Attagene CIS-FACTORIAL HepG2 Assay for human Aryl Hydrocarbon Receptor (Ahr) (AID 2282930). The settings on record: HepG2 AhR cis-factorial reporter transcription; actives raise or lower the signal. Summed up: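 Reporter mRNA levels, quantified by RT-PCR and fluorescent capillary electrophoresis, reflect endogenous AhR transcriptional activity in HepG2 cells carrying transfected cis-promoter reporter constructs. Readout at 24 h post-dose; gain or loss fitted against DMSO baseline.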

The nature of assay [6]: ATG_AP_1_CIS: Attagene CIS-FACTORIAL HepG2 Assay for human Activator Protein 1 (AP-1) (AID 2282931). The settings on record: HepG2 Attagene cis-factorial AP-1 reporter mRNA; actives raise or lower the signal. The method in brief: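 Reporter transcripts were measured 24 h after dosing by RT-PCR and capillary electrophoresis of fluorescent fragments. Cells: HepG2 carrying transfected cis-regulated reporter constructs reading endogenous factor activity. Gain or loss fitted against DMSO.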

Assay [7] can be described thus: ATG_AP_2_CIS: Attagene CIS-FACTORIAL HepG2 Assay for human Activator Protein 2 (AP-2) (AID 2282932). The note with it: HepG2 AP-2 cis-reporter, Attagene transcription factor profiling; actives raise or lower the signal. The method in brief:
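Endogenous transcription factor activity is reported through transfected multiplex reporter constructs in HepG2, after 24 h of compound exposure. Transcripts were quantified by RT-PCR and capillary electrophoresis of fluorescent fragments. Bidirectional fit against DMSO.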

The nature of assay [8]: ATG_BRE_CIS: Attagene CIS-FACTORIAL HepG2 Assay for human Bone Morphogenetic Protein (BMP) Response Element (BRE) (AID 2282933). The settings on record: HepG2 BMP response element reporter, Attagene transcription factor profiling; actives raise or lower the signal. Summed up:
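Multiplexed cis-reporter assay, HepG2, 24 h exposure. mRNA from reporter units quantified via RT-PCR/CE; DMSO baseline; bidirectional curve fit.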

The target of assay [9] is Retinoic acid receptor alpha (Homo sapiens) (UniProt P10276). The assay is described as follows: ATG_DR5_RAR_CIS: Attagene CIS-FACTORIAL HepG2 Assay for human Retinoic Acid Receptor Alpha (RARE), DR5 submotif (AID 2282934).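 As to AC50: reporter responds to endogenous RAR alpha beta and gamma in HepG2 not RARA alone.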 The settings on record: HepG2 Attagene cis-factorial RARE DR5 reporter, mRNA; actives raise or lower the signal. The method in brief:
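Reporter transcripts from a DR5-regulated unit, measured via RT-PCR plus capillary electrophoresis, reflect endogenous RAR activity in transiently transfected human HepG2 liver cells. Exposure lasted 24 h; gain or loss of signal scored against DMSO.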

Assay [10] deals with Transcription factor E2F1 (Homo sapiens) (UniProt Q01094). Put plainly: ATG_E2F_CIS: Attagene CIS-FACTORIAL HepG2 Assay for human E2F Transcription Factor 1 (AID 2282935). The note with it: HepG2 Attagene cis-reporter, E2F reporter RNA transcripts; actives raise or lower the signal. Summed up: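 Gain or loss of reporter transcript, fitted against DMSO, reflects E2F1-driven transcription. Transiently transfected HepG2 dosed 24 h before RNA isolation. Quantified by fluorescent RT-PCR products separated by capillary electrophoresis.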

Assay [11] is described as follows: ATG_M_61_CIS: Attagene CIS-FACTORIAL HepG2 Assay for M61 Transcription Factor (Internal Marker) (AID 2282937). The settings on record: HepG2 Attagene CIS-FACTORIAL M61 internal marker reporter; actives raise or lower the signal. The method in brief:
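Readout: fluorescent reporter mRNA fragments resolved by capillary electrophoresis after RT-PCR. Transiently transfected human HepG2 cells carried MRTU constructs reporting endogenous TF activity; 24 h chemical exposure; gain or loss of signal fitted relative to DMSO.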

Assay [12] in a line: ATG_EGR_CIS: Attagene CIS-FACTORIAL HepG2 Assay for human Early Growth Response 1 (EGR1) (AID 2282938). The settings on record: HepG2 Attagene CIS-FACTORIAL EGR reporter mRNA; actives raise or lower the signal. Summed up: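 Read-out: fluorescent reporter-mRNA fragments resolved by capillary electrophoresis after RT-PCR, 24 h post-dose in transiently transfected HepG2. Endogenous transcription-factor activity reported via cis-element-regulated reporter units; gain or loss fitted relative to DMSO.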

Assay [13] can be described thus: ATG_M_19_CIS: Attagene CIS-FACTORIAL HepG2 Assay for M19 Transcription Factor (Internal Marker) (AID 2282939). The note with it: HepG2 Attagene CIS-FACTORIAL M19 internal marker reporter; actives raise or lower the signal. Summed up:
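Signals come from fluorescence of labelled reporter-specific PCR fragments resolved by capillary electrophoresis, following 24 h treatment of HepG2 cells transfected with cis-promoter reporter units; activity was fitted in both directions relative to DMSO.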

Assay [14] in a line: ATG_ERE_CIS: Attagene CIS-FACTORIAL HepG2 Assay for Estrogen Response Element (ERE) (AID 2282940). The note with it: HepG2 ERE cis-reporter, Attagene RNA transcript; actives raise or lower the signal. Summed up: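 Fluorescence of capillary-separated, FAM-labelled reporter cDNA fragments indicates reporter mRNA levels in HepG2 cells exposed to chemicals for 24 h. Transient transfection with cis-regulated units; data fitted in both directions against DMSO.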

Assay [15] is described as follows: ATG_Ets_CIS: Attagene CIS-FACTORIAL HepG2 Assay for human Erythroblast Transformation Specific (ETS) (AID 2282941). The settings on record: HepG2 ETS cis-reporter transcription, actives raise or lower the signal. The method in brief: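 Multiplexed reporter transcript profiling: HepG2, 24 h treatment, total RNA to cDNA, PCR, 6-FAM labelling, HpaI cut, capillary electrophoresis. Gain- or loss-of-signal fitted against DMSO.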

Assay [16] addresses Hepatocyte nuclear factor 3-beta (Homo sapiens) (UniProt Q9Y261). The assay is described as follows: ATG_FoxA2_CIS: Attagene CIS-FACTORIAL HepG2 Assay for human Forkhead box A2 (FOXA2) (AID 2282942). The note with it: HepG2 cis-reporter transcription factor activity, 24 h; actives raise or lower the signal. Summed up: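 Readout: fluorescent reporter transcripts resolved by capillary electrophoresis after RT-PCR. Transiently transfected HepG2, 24 h compound exposure, endogenous TF activity at cis promoter elements. Gain or loss of signal fitted relative to DMSO.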

Assay [17] in a line: ATG_FoxO_CIS: Attagene CIS-FACTORIAL HepG2 Assay for human Forkhead box O (FoxO) (AID 2282943). The note with it: HepG2 Attagene cis-reporter, FoxO element, mRNA; actives raise or lower the signal. The method in brief:
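Endogenous transcription factor activity read from multiplexed cis-promoter reporter transcripts in transiently transfected HepG2, 24 h after dosing. Reporter RNA measured via RT-PCR plus capillary electrophoresis of FAM-labeled products; gain or loss relative to DMSO.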

Assay [18] in a line: ATG_GATA_CIS: Attagene CIS-FACTORIAL HepG2 Assay for human GATA Binding Protein (AID 2282944). The note with it: HepG2 GATA cis-element reporter, Attagene multiplex mRNA; actives raise or lower the signal. Summed up: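 After transfecting HepG2 cells with multiple cis-regulated reporter units, chemicals are dosed for 24 h; isolated RNA undergoes RT-PCR and fluorescent labeling before capillary electrophoresis, with activity expressed against DMSO.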

Assay [19] is described as follows: ATG_GLI_CIS: Attagene CIS-FACTORIAL HepG2 Assay for human Zinc Finger Protein GLI1 (AID 2282945). The settings on record: HepG2, Attagene cis-factorial reporter mRNA, GLI element; actives raise or lower the signal. The method in brief: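 Bidirectional curve fits relative to DMSO, using reporter mRNA levels from RT-PCR plus capillary electrophoresis. Cells were HepG2 transiently carrying cis-regulated reporter constructs, harvested 24 h after dosing.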

A short description of assay [20]: ATG_E_Box_CIS: Attagene CIS-FACTORIAL HepG2 Assay for human Enhancer Box (E-box) (AID 2282936). The settings on record: HepG2 E-box cis-reporter transcription, actives raise or lower the signal. The method in brief:
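E-box-driven reporter transcripts measured in transiently transfected HepG2 after 24 h exposure: RNA reverse-transcribed, PCR-amplified, fluorescently labelled, digested and resolved by capillary electrophoresis. Gain or loss relative to DMSO.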

The source made the active and inactive calls. The calls were made as follows: active = hit-call score of the fitted dose curve at least 0.9, where 1 is the maximum; inactive = score below 0.9.

Retinoic acid receptor alpha (Homo sapiens), sequence (P10276 whole entry, looked up): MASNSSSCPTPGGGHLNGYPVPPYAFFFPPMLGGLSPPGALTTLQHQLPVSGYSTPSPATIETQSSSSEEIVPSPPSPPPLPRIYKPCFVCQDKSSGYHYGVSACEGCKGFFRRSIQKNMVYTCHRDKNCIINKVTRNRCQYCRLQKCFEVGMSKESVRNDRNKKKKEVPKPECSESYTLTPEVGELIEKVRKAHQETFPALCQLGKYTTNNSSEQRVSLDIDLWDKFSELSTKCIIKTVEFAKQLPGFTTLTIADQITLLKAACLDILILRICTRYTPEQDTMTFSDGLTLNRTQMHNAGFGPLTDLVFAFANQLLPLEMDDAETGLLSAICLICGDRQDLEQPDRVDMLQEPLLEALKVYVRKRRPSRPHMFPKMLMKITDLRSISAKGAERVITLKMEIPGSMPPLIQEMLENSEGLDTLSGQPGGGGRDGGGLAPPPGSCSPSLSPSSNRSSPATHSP
CCAAT/enhancer-binding protein beta (Homo sapiens), sequence (P17676 whole entry, looked up, the tested form may be a part): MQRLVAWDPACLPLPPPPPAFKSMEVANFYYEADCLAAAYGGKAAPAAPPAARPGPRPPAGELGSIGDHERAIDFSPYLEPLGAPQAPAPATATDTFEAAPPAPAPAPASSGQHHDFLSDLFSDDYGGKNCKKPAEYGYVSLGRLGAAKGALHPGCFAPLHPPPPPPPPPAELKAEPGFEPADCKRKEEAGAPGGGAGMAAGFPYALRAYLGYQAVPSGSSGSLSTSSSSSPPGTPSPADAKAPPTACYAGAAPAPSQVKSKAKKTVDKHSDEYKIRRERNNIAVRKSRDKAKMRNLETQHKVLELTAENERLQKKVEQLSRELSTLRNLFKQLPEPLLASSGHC
Aryl hydrocarbon receptor (Homo sapiens), sequence (P35869 whole entry, looked up): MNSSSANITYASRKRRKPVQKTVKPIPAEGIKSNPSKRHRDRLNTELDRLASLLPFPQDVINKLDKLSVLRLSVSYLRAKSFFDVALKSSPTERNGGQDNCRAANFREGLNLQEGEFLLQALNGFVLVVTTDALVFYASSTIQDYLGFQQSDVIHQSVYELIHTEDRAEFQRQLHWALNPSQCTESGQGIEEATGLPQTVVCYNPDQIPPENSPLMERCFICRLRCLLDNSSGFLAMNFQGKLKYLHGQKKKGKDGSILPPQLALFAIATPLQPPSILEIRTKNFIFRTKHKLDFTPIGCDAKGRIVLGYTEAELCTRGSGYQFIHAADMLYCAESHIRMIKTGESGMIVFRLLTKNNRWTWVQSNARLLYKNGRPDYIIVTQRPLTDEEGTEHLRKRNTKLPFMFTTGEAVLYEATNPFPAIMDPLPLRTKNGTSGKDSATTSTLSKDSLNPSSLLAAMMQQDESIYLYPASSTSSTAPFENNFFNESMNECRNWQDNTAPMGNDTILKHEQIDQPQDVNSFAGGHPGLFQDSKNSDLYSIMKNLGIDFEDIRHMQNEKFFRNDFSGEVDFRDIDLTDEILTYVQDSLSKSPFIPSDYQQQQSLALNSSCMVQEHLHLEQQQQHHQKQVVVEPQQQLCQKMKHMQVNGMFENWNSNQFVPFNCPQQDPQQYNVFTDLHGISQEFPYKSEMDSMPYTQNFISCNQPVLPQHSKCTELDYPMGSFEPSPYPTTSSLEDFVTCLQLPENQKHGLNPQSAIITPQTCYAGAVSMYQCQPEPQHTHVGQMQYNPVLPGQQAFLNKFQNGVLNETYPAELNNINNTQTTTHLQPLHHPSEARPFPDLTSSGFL
Transcription factor E2F1 (Homo sapiens), sequence (Q01094 whole entry, looked up): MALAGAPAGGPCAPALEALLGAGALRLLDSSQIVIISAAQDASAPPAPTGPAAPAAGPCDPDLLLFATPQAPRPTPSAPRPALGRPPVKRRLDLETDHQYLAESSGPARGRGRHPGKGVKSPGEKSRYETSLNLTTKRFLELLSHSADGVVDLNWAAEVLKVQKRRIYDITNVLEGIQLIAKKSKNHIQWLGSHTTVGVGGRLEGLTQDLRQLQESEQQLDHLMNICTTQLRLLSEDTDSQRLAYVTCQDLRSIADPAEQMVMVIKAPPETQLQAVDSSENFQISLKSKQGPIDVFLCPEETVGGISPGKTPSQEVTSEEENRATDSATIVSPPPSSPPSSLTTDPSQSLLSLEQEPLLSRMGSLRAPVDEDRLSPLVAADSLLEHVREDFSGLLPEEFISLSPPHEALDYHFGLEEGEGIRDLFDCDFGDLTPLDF
Hepatocyte nuclear factor 3-beta (Homo sapiens), sequence (Q9Y261 whole entry, looked up): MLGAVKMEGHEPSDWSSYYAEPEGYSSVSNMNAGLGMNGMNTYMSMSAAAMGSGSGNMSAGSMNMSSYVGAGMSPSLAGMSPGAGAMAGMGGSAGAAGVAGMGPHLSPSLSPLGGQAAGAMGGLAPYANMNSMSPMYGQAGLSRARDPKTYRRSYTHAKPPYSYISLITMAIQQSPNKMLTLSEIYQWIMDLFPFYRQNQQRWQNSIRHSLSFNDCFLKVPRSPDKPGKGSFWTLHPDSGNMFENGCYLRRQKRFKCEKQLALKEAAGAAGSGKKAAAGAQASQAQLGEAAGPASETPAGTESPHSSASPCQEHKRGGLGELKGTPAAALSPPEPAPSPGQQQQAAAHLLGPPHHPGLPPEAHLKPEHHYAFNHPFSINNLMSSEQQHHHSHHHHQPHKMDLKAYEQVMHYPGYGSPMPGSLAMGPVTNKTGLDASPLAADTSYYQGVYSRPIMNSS

For `CCN(Cc1cccc(S(=O)(=O)O)c1)c1ccc(C(=C2C=CC(=[N+](CC)Cc3cccc(S(=O)(=O)[O-])c3)C=C2)c2ccccc2)cc1`, the compound was called inactive in assay [1], in assay [2], in [3], in assay [4], in [6] and in assay [7]. Besides, the result in assay [8], in assay [9], in assay [10], in assay [11], in [12] and in assay [13] was inactive. The compound was classed as inactive in [14], in [15], in assay [16], in assay [17], in [18] and in assay [19]. Besides, the AC50 in assay [5] was 51.2 µM (active).
As for `CCCCCc1ccc(Cl)cc1`, the compound was called inactive in [1], in assay [2], in assay [4], in [5], in [6] and in assay [7]. Further, the compound was called inactive in [8], in [20], in assay [11], in assay [13], in assay [14] and in assay [15]. Further, the compound was classed as inactive in [16], in [17], in assay [18] and in [19]. The AC50 in assay [3] is 66.4 µM (active); in assay [9] it was 84.1 µM (active); in assay [10], 61.5 µM (active).
Regarding `CCCCCC/C=C\CCCCCCCC(=O)O`, the concentration at half-maximal activity (AC50) in assay [1] was 34.7 µM (active); in assay [4] it was 27.3 µM (active); in assay [9], 34.2 µM (active). The result in assay [2], in [3], in assay [5], in [6], in assay [7] and in assay [8] was inactive. For the same compound, the compound was called inactive in [10], in assay [20], in assay [11], in assay [12], in assay [13] and in assay [14]. Also, the call in assay [16], in assay [17], in assay [18] and in assay [19] was inactive.
As to `Cc1ccc(C(C)(C)C)cc1`, the compound was classed as inactive in assay [1], in assay [2], in assay [3], in assay [4], in assay [5] and in assay [6]. The compound was called inactive in [7], in assay [8], in assay [9], in assay [10], in assay [11] and in [12]. The compound was called inactive in assay [13], in [14], in [15], in assay [16], in assay [17] and in assay [18]. The compound was called inactive in assay [19].
Regarding `C=C[Si](C)(C)O[Si](C)(C)C=C`, the outcome in assay [1], in [2], in assay [3], in assay [4], in assay [6] and in assay [7] was inactive. Further, the outcome in [8], in assay [9], in assay [10], in assay [20], in [11] and in [13] was inactive. The compound was called inactive in assay [14], in assay [15], in assay [16], in assay [17] and in [19]. Further, the AC50 in assay [5] is 100 µM (active).

The values above are taken from PubChem BioAssay (EPA / NIEHS).
